± gives the standard deviation.
Tests used:
[1] = tested on: MILI (PIWIL2) piRISC loaded with piRNA #1 (26 nt); assay: pre-steady-state target cleavage rate (min^-1); guide: piRNA #1 5'p-UGAGGUAGUAGGUUGUAUAGUAUCCA; higher = faster piRNA-guided slicing of the target; conditions: auxiliary factor: 500 nM mouse GTSF1;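 further: 1 nM active piRISC with 0.1 nM target library at 33 °C single turnover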
How it was run: (§1)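 At 33 °C in HEPES–potassium acetate buffer, a transcribed, DNA-blocked target RNA library […] was exposed for 0–8 or 0–960 min to 1 nM active affinity-purified piRISC carrying a single synthetic guide, with or without 500 nM GTSF1 partner protein. Uncleaved targets were sequenced and normalised to depth and to weakly complementary targets. With three trials pooled and k3 capped at 0.0001 min^-1, a burst-and-steady-state fit produced the pre-steady-state cleavage rate.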

[2] = tested on: EfPiwi piRISC loaded with piRNA #1 (26 nt); assay: pre-steady-state target cleavage rate (min^-1); auxiliary factor: 500 nM Ephydatia muelleri Gtsf1; guide: piRNA #1 5'p-UGAGGUAGUAGGUUGUAUAGUAUCCA; MIWI and MILI are mouse PIWI proteins and EfPiwi is from a freshwater sponge; tags in brackets are library labels; higher = faster piRNA-guided slicing of the target
How it was run: as §1

Row | Sequence | pre-steady-state target cleavage rate [1] | pre-steady-state target cleavage rate [2]
1 | GGAGAGGAUACUAUACUACCUACUUCCUCA | 0.0617 ± 0.016 | 0.00269 ± 0.002
2 | GGAGUGGAUACUAUACAACCUACUACCAGA | 0.034 ± 0.0071 | 0.00419 ± 0.0019
3 | GGAGACCUAACUAUACAUCCUACUACCUGA | 0.116 ± 0.039 | 0.00344 ± 0.0029
4 | GGAGACCUAUGAUUACAACCUACUACCUCA [g2:g17:cont:t1A] | 0.00593 ± 0.0026 | 0.00451 ± 0.0032
5 | GGAGACGUUACUAUACAACCUACUACCUCA | 0.186 ± 0.014 | 0.0209 ± 0.0092
6 | GGAGACCACACUAUACAACCUACUACCUCA | 0.221 ± 0.042 | 0.0344 ± 0.015
7 | GGAGACCAUACUAUACAACCUACUACGUGA | 0.115 ± 0.024 | 0.0051 ± 0.0028
8 | GGAGUCGAUACUAUACAACCUACAACCUCA | 0.0405 ± 0.0054 | 0.00324 ± 0.0017
9 | GGAGACCUAACUAUACAACCUAAUACCUCA | 0.0504 ± 0.013 | 0.00511 ± 0.0036
10 | GGAGACCUUACUAUACAACCUAGUUCCUCA | 0.0143 ± 0.0048 | 0.00334 ± 0.0033
11 | GGAGACCUAUGAAAUACAACCUACUACCUCA | 0.0221 ± 0.0062 | 0.00445 ± 0.0038
12 | GGAGAGCAUACUAUACAACCUACUAGCUCA | 0.0696 ± 0.016 | 0.00355 ± 0.0022
13 | GGAGACCAUACAUACAACCUACUACCUCA | 0.119 ± 0.023 | 0.0126 ± 0.0066
14 | GGAGUGGAUACUAUACACCCUACUACCUCA | 0.0921 ± 0.0066 | 0.0673 ± 0.023
15 | GGAGAGGAUACAAUACAUCCUACUACCUCA | 0.239 ± 0.021 | 0.00771 ± 0.0035
16 | GGAGAGGAUACUAUACAACCUACUACCUGCA | 0.137 ± 0.012 | 0.00613 ± 0.0026
17 | GGAGACGCUACUAUACAACCUACUACCUCA | 0.228 ± 0.019 | 0.163 ± 0.051
18 | GGAGUGGAUACUAUACAACCAACUACCUCA | 0.00575 ± 0.0022 | 0.00568 ± 0.002
19 | GGAGUGGAUACUAUACUAGCUACUACCUCA | 0.158 ± 0.011 | 0.0081 ± 0.0031
20 | GGAGUGGAAUCUAUACAACCUACUACCUCA | 0.152 ± 0.0088 | 0.00913 ± 0.0055
21 | GGAGACGAUACUAUUCAACCUACAACCUCA | 0.103 ± 0.013 | 0.0024 ± 0.0017
22 | GGAGACCUAUCGAUACAACCUACUACCUCA | 0.0869 ± 0.014 | 0.0102 ± 0.0056
23 | GGAGUGGAUACUAUACAACCUACUACUCA | 0.0385 ± 0.0084 | 0.00563 ± 0.0029
24 | GGAGACGAUACUAUUCAACCUUCUACCUCA | 0.0105 ± 0.0025 | 0.00443 ± 0.0025
25 | GGAGACGAAACUAUACAACCUACUACGUCA | 0.0713 ± 0.022 | 0.00245 ± 0.0024
26 | GGAGACGAUACUAUACAACCUAGUUCCUCA | 0.00516 ± 0.0038 | 0.00305 ± 0.0018
27 | GGAGACAAUACUAUACAACCUACUACCUCA | 0.253 ± 0.021 | 0.0606 ± 0.023

Row | Sequence | pre-steady-state target cleavage rate [1] | pre-steady-state target cleavage rate [2]
28 | GGAGACCAUACUAUACAACCUACUACCUGCA | 0.213 ± 0.023 | 0.00318 ± 0.002
29 | GGAGACCUAUCUAUACAACCUACUACCUCCA | 0.0927 ± 0.0097 | 0.0208 ± 0.0083
30 | GGAGUGGCAUACUAUACAACCUACUACCUCA | 0.204 ± 0.015 | 0.101 ± 0.029
31 | GGAGUGGAUACUAUACAACCGACUACCUCA | 0.00279 ± 0.0026 | 0.00469 ± 0.0016
32 | GGAGUGGAUACUAUACAACCUACUACCUGCA | 0.109 ± 0.012 | 0.00841 ± 0.0028
33 | GGAGUGGAUACUAUAGAACCUACAACCUCA | 0.0134 ± 0.0034 | 0.00234 ± 0.0015
34 | GGAGAGGAUAGUAUACUACCUACUACCUCA | 0.0295 ± 0.0076 | 0.00274 ± 0.0027
35 | GGAGACGAUACUAUACAACCAACUACCACA | 0.00835 ± 0.0032 | 0.00406 ± 0.003
36 | GGAGACCAUACUAUACUACCUACUACCUGA | 0.134 ± 0.019 | 0.00271 ± 0.0014
37 | GGAGACCUUACUAUACAACCUACUACCCA | 0.0955 ± 0.016 | 0.00518 ± 0.0043
38 | GGAGACCAUACUAUACAACCUACCUACCUCA | 0.129 ± 0.017 | 0.00424 ± 0.0022
39 | GGAGAGGAUACUAAACAACCUACUUCCUCA | 0.0102 ± 0.0039 | 0.00239 ± 0.0016
40 | GGAGACGAUACUAUACAACCUACUACCCCA | 0.144 ± 0.025 | 0.00536 ± 0.0014
41 | GGAGACCAUACUAUACAUCCUACUACCUCA | 0.302 ± 0.025 | 0.00918 ± 0.0027
42 | GGAGACGAUACUAUACAACCUACAACGUCA | 0.00524 ± 0.0044 | 0.00349 ± 0.0012
43 | GGAGUGGAUAAUAUACAACCUACUACCUCA | 0.168 ± 0.011 | 0.0105 ± 0.0047
44 | GGAGUCGAUACUAUACAAGCUACUACCUCA | 0.142 ± 0.011 | 0.00581 ± 0.0024
45 | GGAGUGGAUACUAUACUUCCUACUACCUCA | 0.202 ± 0.013 | 0.0195 ± 0.01
46 | GGAGACGAUACAAUACUACCUACUACCUCA | 0.201 ± 0.017 | 0.00238 ± 0.0021
47 | GGAGACCAAACUUUACAACCUACUACCUCA | 0.137 ± 0.034 | 0.011 ± 0.0057
48 | GGAGACGAUACUAUACAACCUACUACCACA | 0.185 ± 0.018 | 0.00487 ± 0.0013
49 | GGAGACGAUACUAUACAACCGACUACCUCA | 0.00402 ± 0.0035 | 0.00284 ± 0.002
50 | GGAGACCUUACUAUACAACCUACUAUCUCA | 0.0879 ± 0.0097 | 0.00831 ± 0.0039
51 | GGAGGGGAUACUAUACAACCUACUACCUCA | 0.203 ± 0.0091 | 0.209 ± 0.067
52 | GGAGACCAUACAUUACAACCUACUACCUCA | 0.0869 ± 0.014 | 0.0108 ± 0.0045
53 | GGAGACCAUACUAUACUACGUACUACCUCA | 0.0334 ± 0.0056 | 0.00415 ± 0.0028
54 | GGAGACCAUACUGAUACAACCUACUACCUCA | 0.112 ± 0.014 | 0.0368 ± 0.013

Row | Sequence | pre-steady-state target cleavage rate [1] | pre-steady-state target cleavage rate [2]
55 | GGAGAGGAUACUGUACAACCUACUACCUCA | 0.121 ± 0.012 | 0.0789 ± 0.029
56 | GGAGACCUAACUAUACAACCUACUUCCUGA | 0.0081 ± 0.0069 | 0.00376 ± 0.0037
57 | GGAGACCAAACUAUACAUCCUACUACCUCA | 0.168 ± 0.034 | 0.0348 ± 0.013
58 | GGAGACCAUACUAUACCAACCUACUACCUCA | 0.0299 ± 0.0075 | 0.00761 ± 0.0031
59 | GGAGACGAUACUUAUACAACCUACUACCUCA | 0.139 ± 0.012 | 0.0473 ± 0.017
60 | GGAGUGGAUACUAUACAACCUAUUACCUCA | 0.158 ± 0.014 | 0.0922 ± 0.034
61 | GGAGAGGAUACUAUACAACCUUCUACCUCA | 0.0114 ± 0.0024 | 0.00778 ± 0.0039
62 | GGAGACGAUACUAUUCUACCUACUACCUCA | 0.173 ± 0.012 | 0.00416 ± 0.0035
63 | GGAGUGGAUACUAUUCAACCUACUACCUCA | 0.179 ± 0.0081 | 0.0119 ± 0.0052
64 | GGAGUGGAUACUAUACAACCUCUACCUCA | 0.0226 ± 0.0033 | 0.0673 ± 0.023
65 | GGAGACCUUACUAUACCACCUACUACCUCA | 0.109 ± 0.014 | 0.006 ± 0.003
66 | GGAGACCAUUCUAUACAACCUACUACCUGA | 0.0973 ± 0.016 | 0.00652 ± 0.0034
67 | GGAGAGGUUACUAUACAACCUACUAGCUCA | 0.00459 ± 0.0029 | 0.00306 ± 0.0015
68 | GGAGACCUAUGAUAUGUUGCUACUACCUA | < 0.0001 | < 0.0001
69 | GGAGAGGAAACUAUACAACCUAGUACCUCA | 0.0133 ± 0.0079 | 0.00323 ± 0.0013
70 | GGAGACGAUACUAUACAACCUACAUCCUCA | 0.05 ± 0.011 | 0.00353 ± 0.0014
71 | GGAGUGGAUGCUAUACAACCUACUACCUCA | 0.152 ± 0.022 | 0.0921 ± 0.046
72 | GGAGAGGAUACUAAACAACGUACUACCUCA | 0.013 ± 0.0022 | 0.00367 ± 0.002
73 | GGAGACGAUACUAUAGAACCAACUACCUCA | 0.00326 ± 0.0028 | 0.00377 ± 0.002
74 | GGAGAGGAUACUAUACAACCUACCACCUCA | 0.129 ± 0.018 | 0.00459 ± 0.002
75 | GGAGACCUUACUAUACAACCUACUACGAGA | 0.0846 ± 0.02 | 0.00452 ± 0.0025
76 | GGAGACCAUACUAUACAACCUACAUACCUCA | 0.146 ± 0.018 | 0.00306 ± 0.0029
77 | GGAGACCUUACUAUACAACCUACUAACCUCA | 0.178 ± 0.018 | 0.00393 ± 0.0038
78 | GGAGACCAUAUCUAUACAACCUACUACCUCA | 0.138 ± 0.015 | 0.124 ± 0.051
79 | GGAGACCAUUCUAAACAACCUACUACCUCA | 0.0936 ± 0.012 | 0.00894 ± 0.0049
80 | GGAGACCUAACAUACAACCUACUACCUCA | 0.0208 ± 0.009 | 0.0097 ± 0.005

— the supplement of paper PMC10338343
